# Measured values as given in PubChem BioAssay (EPA / NIEHS).
# The source made the active and inactive calls. How the source made its calls: active means hit-call score of the fitted dose curve at least 0.9, where 1 is the maximum; inactive means score below 0.9.
# Columns and labels:
# [1] = read-out: TIMP metallopeptidase inhibitor 1 (TIMP1), TIMP1 (gene 7076); experiment: BSK_hDFCGF_TIMP1: BioMAP Diversity Plus: hDFCGF Assay for TIMP metallopeptidase inhibitor 1 (TIMP1) Biomarker Activity (AID 2283062); settings: primary human foreskin fibroblasts; actives raise or lower the signal
# In short: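 Primary human foreskin fibroblasts in the hDFCGF system were dosed with compound for 24 h, then TIMP-1 was measured by ELISA. Activity was fitted bidirectionally relative to DMSO control; parallel SRB staining assessed cytotoxicity.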
# [2] = read-out: Matrix Metallopeptidase 1 (MMP1), MMP1 (gene 4312); experiment: BSK_hDFCGF_MMP1: BioMAP Diversity Plus: hDFCGF Assay for Matrix Metallopeptidase 1 (MMP1) Biomarker Activity (AID 2283064); settings: primary human foreskin fibroblasts; actives raise or lower the signal
# In short: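 ELISA read-out of MMP1 from human foreskin fibroblasts (primary skin cells), 24 h post-dose. Gain or loss of signal was fitted bidirectionally versus DMSO negative control; cytotoxicity was checked by SRB in parallel cultures.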
# [3] = read-out: Vascular cell adhesion molecule 1 (VCAM1), VCAM1 (gene 7412); experiment: BSK_hDFCGF_VCAM1: BioMAP Diversity Plus: hDFCGF Assay for Vascular cell adhesion molecule 1 (VCAM1) Biomarker Activity (AID 2283065); settings: primary human foreskin fibroblasts; actives raise or lower the signal
# In short: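 Primary human foreskin fibroblasts (hDFCGF system) were dosed with chemical and VCAM-1 was measured by ELISA 24 h later. Bidirectional curve fitting used DMSO as negative control and activity baseline.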
# [4] = read-out: Plasminogen activator inhibitor-1 (PAI1), SERPINE1 (gene 5054); experiment: BSK_hDFCGF_PAI1: BioMAP Diversity Plus: hDFCGF Assay for Plasminogen activator inhibitor-1 (PAI1) Biomarker Activity (AID 2283066); settings: primary human foreskin fibroblasts; actives raise or lower the signal
# In short: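 Fibroblasts from human foreskin were treated with test chemical. After 24 h, PAI-1 was measured by ELISA. Activity was fitted in both directions relative to DMSO.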
# [5] = read-out: Intercellular Adhesion Molecule 1 (ICAM1), ICAM1 (gene 3383); experiment: BSK_KF3CT_ICAM1: BioMAP Diversity Plus: KF3CT Assay for Intercellular Adhesion Molecule 1 (ICAM1) Biomarker Activity (AID 2283067); settings: primary human keratinocytes with fibroblasts; actives raise or lower the signal
# In short: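 Human keratinocyte plus foreskin fibroblast primary co-culture was exposed to chemical for 24 h. ICAM-1 was then quantified by ELISA, and the data were fit bidirectionally against DMSO as the negative control and baseline.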
# [6] = read-out: Interferon-gamma inducible Protein 10 (IP10), CXCL10 (gene 3627); experiment: BSK_KF3CT_IP10: BioMAP Diversity Plus: KF3CT Assay for Interferon-gamma inducible Protein 10 (IP10) Biomarker Activity (AID 2283068); settings: primary human keratinocytes with fibroblasts; actives raise or lower the signal
# In short: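 ELISA read-out of IP-10 after 24 h chemical dosing of human skin primary co-culture (keratinocytes, foreskin fibroblasts). Gain or loss of signal relative to DMSO, bidirectional curve fit.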
# [7] = BSK_KF3CT_SRB: Viability Assessment in the BioMAP Diversity Plus: KF3CT Assay (AID 2283069); settings: primary human keratinocytes with fibroblasts;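 further: total protein by sulforhodamine B staining as a cytotoxicity measure; read 24 h after compound addition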
# In short: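 SRB read-out at 560 nm (0.1% stain, TCA-fixed cells) gauges overt cytotoxicity in a human skin keratinocyte–fibroblast co-culture 24 h post-dosing. Signal change was fitted bidirectionally relative to DMSO control.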
# [8] = read-out: Interleukin-1 alpha (IL1a), IL1A (gene 3552); experiment: BSK_KF3CT_IL1a: BioMAP Diversity Plus: KF3CT Assay for Interleukin-1 alpha (IL1a) Biomarker Activity (AID 2283070); settings: primary human keratinocytes with fibroblasts; actives raise or lower the signal
# In short: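 Primary skin co-culture (keratinocytes, foreskin fibroblasts), 24 h exposure; ELISA for IL-1a; bidirectional curve fit vs DMSO.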
# [9] = read-out: TIMP metallopeptidase inhibitor 2 (TIMP2), TIMP2 (gene 7077); experiment: BSK_KF3CT_TIMP2: BioMAP Diversity Plus: KF3CT Assay for TIMP metallopeptidase inhibitor 2 (TIMP2) Biomarker Activity (AID 2283071); settings: primary human keratinocytes with fibroblasts; actives raise or lower the signal
# In short: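 Chemicals were dosed onto human skin primary co-cultures of keratinocytes and foreskin fibroblasts, and TIMP-2 was measured by ELISA after 24 hours. Activity in either direction was fitted relative to DMSO.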
# [10] = read-out: Transforming growth factor beta 1 (TGFb1), TGFB1 (gene 7040); experiment: BSK_KF3CT_TGFb1: BioMAP Diversity Plus: KF3CT Assay for Transforming growth factor beta 1 (TGFb1) Biomarker Activity (AID 2283072); settings: primary human keratinocytes with fibroblasts; actives raise or lower the signal
# In short: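 KF3CT co-culture (keratinocytes + fibroblasts), 24 h exposure → TGF-b1 ELISA → bidirectional fit, DMSO = baseline. Parallel SRB total-protein staining (0.1% SRB, 10% TCA fixation, 560 nm) for cytotoxicity.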
# [11] = read-out: C-C motif chemokine 2 (Homo sapiens) (UniProt P13500); experiment: BSK_KF3CT_MCP1: BioMAP Diversity Plus: KF3CT Assay for Monocyte Chemoattractant Protein 1 (MCP1/CCL2) Biomarker Activity (AID 2283073); settings: primary human keratinocytes with fibroblasts; actives raise or lower the signal
# In short: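 Human keratinocyte plus foreskin fibroblast primary co-culture exposed to chemical for 24 h. MCP-1 levels measured by ELISA. Bidirectional curve fitting relative to DMSO negative control as baseline.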
# [12] = read-out: Matrix Metallopeptidase 9 (MMP9), MMP9 (gene 4318); experiment: BSK_KF3CT_MMP9: BioMAP Diversity Plus: KF3CT Assay for Matrix Metallopeptidase 9 (MMP9) Biomarker Activity (AID 2283074); settings: primary human keratinocytes with fibroblasts; actives raise or lower the signal
# In short: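 ELISA read-out of MMP-9 at 24 h post-dosing in a co-culture of human skin keratinocytes and foreskin fibroblasts. Gain or loss of signal was fitted in both directions against DMSO.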
# [13] = read-out: urokinase plasminogen activator (uPA), PLAU (gene 5328); experiment: BSK_KF3CT_uPA: BioMAP Diversity Plus: KF3CT Assay for urokinase plasminogen activator (uPA) Biomarker Activity (AID 2283075); settings: primary human keratinocytes with fibroblasts; actives raise or lower the signal
# In short: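 Skin co-culture (keratinocytes + foreskin fibroblasts), human primary; 24 h post-dose; uPA by ELISA; gain/loss fit vs DMSO baseline.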
# CD40, CD40 (gene 958) = experiment: BSK_LPS_CD40: BioMAP Diversity Plus: LPS Assay for CD40 Biomarker Activity (AID 2283076); settings: primary human HUVEC with PBMC; actives raise or lower the signal
# In short: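 Primary human umbilical vein endothelial cells co-cultured with peripheral blood mononuclear cells, LPS-stimulated, were dosed with chemical and read 24 h later. CD40 levels were measured by ELISA and fitted bidirectionally against DMSO as negative control and baseline.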
# [14] = read-out: E-selectin (Homo sapiens) (UniProt P16581); experiment: BSK_LPS_Eselectin: BioMAP Diversity Plus: LPS Assay for Eselectin Biomarker Activity (AID 2283077); settings: primary human HUVEC with PBMC; actives raise or lower the signal
# In short: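 Human umbilical vein endothelial cells co-cultured with peripheral blood mononuclear cells under LPS stimulation; E-selectin measured by ELISA 24 h after chemical dosing. Activity fitted bidirectionally against DMSO as negative control and baseline.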
# [15] = read-out: Interleukin-8 (IL8), CXCL8 (gene 3576); experiment: BSK_LPS_IL8: BioMAP Diversity Plus: LPS Assay for Interleukin-8 (IL8) Biomarker Activity (AID 2283078); settings: primary human HUVEC with PBMC; actives raise or lower the signal
# In short: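 Human umbilical vein endothelial cells co-cultured with PBMC were stimulated with LPS; IL-8 levels were measured by ELISA 24 h after chemical dosing. Activity was fitted bidirectionally against DMSO as negative control and baseline.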
# [16] = BSK_LPS_SRB: Viability Assessment in the BioMAP Diversity Plus: LPS Assay (AID 2283079); settings: primary human HUVEC with PBMC;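 further: total protein by sulforhodamine B absorbance as a cytotoxicity measure; measured one day after compound addition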
# In short: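 Human umbilical vein endothelial cells co-cultured with PBMC (LPS system) were dosed for 24 h. Total protein was stained with 0.1% sulforhodamine B after 10% TCA fixation, read at 560 nm, and fitted bidirectionally against DMSO baseline.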
# [17] = read-out: Interleukin-1 alpha (IL1a), IL1A (gene 3552); experiment: BSK_LPS_IL1a: BioMAP Diversity Plus: LPS Assay for Interleukin-1 alpha (IL1a) Biomarker Activity (AID 2283080); settings: primary human HUVEC with PBMC; actives raise or lower the signal
# In short: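 Human umbilical vein endothelial cells co-cultured with peripheral blood mononuclear cells were LPS-stimulated and exposed to test chemicals for 24 h. IL-1 alpha was quantified by ELISA, with bidirectional curve fitting against DMSO as the negative control and baseline.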
# [18] = read-out: Monocyte Chemoattractant Protein-1 (MCP1), CCL2 (gene 6347); experiment: BSK_LPS_MCP1: BioMAP Diversity Plus: LPS Assay for Monocyte Chemoattractant Protein-1 (MCP1) Biomarker Activity (AID 2283081); settings: primary human HUVEC with PBMC; actives raise or lower the signal
# In short: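 HUVEC plus PBMC co-culture (human primary cells, LPS system) exposed to test chemical for 24 h; MCP-1 measured by ELISA. Bidirectional curve fitting against DMSO baseline; parallel SRB total-protein staining flags overt cytotoxicity.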
# Chain of E-selectin (Homo sapiens) (P16581 whole entry, looked up): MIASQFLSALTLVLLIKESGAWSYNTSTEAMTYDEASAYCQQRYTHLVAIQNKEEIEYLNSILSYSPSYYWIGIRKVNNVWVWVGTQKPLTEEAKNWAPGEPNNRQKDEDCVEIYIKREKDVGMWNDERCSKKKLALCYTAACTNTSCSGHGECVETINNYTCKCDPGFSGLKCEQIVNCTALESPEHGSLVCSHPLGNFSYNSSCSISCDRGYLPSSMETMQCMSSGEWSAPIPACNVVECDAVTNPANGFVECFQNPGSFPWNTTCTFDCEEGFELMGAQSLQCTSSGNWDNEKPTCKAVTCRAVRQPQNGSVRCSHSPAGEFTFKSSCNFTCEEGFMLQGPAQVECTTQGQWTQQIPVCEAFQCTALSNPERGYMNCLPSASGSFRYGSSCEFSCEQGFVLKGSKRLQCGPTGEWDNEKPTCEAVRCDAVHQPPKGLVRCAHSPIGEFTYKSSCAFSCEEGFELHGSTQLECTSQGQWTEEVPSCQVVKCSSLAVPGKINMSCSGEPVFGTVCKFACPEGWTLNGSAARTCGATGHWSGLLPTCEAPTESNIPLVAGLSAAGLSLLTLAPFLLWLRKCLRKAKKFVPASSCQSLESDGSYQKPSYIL
SMILES,outcome [1],outcome [2],outcome [3],outcome [4],outcome [5],outcome [6],outcome [7],outcome [8],outcome [9],outcome [10],outcome [11],outcome [12],outcome [13],"AC50 (CD40, CD40 (gene 958))",outcome [14],outcome [15],outcome [16],outcome [17],outcome [18],"outcome (CD40, CD40 (gene 958))"
O=c1[nH]cc(F)c(=O)[nH]1,inactive,inactive,inactive,inactive,inactive,inactive,inactive,inactive,inactive,inactive,inactive,inactive,inactive,20.4 µM (active),inactive,inactive,inactive,inactive,inactive,
CCNc1cccc(C)c1,inactive,inactive,inactive,inactive,inactive,inactive,inactive,inactive,inactive,inactive,inactive,inactive,inactive,,inactive,inactive,inactive,inactive,inactive,inactive
CCCCCC(=O)O,inactive,inactive,inactive,inactive,inactive,inactive,inactive,inactive,inactive,inactive,inactive,inactive,inactive,,inactive,inactive,inactive,inactive,inactive,inactive
